# Laboratory results as given in the supplement of paper PMC3545927.
# Some of the results follow. How many sequences the whole screen found active is unknown.
# B1: HC517 (peptide)
# chain: CAAIKWEYVVAGNASASA
# B2: HC2255 (peptide)
# chain: CAEVVTSTWHAGNASASA
# B3: HC354 (peptide)
# chain: CAVTGGSAGHAGNASASA
# B4: HC1233 (peptide)
# chain: CAVSFRVGLHAGNASASA
# B5: FS-1625 (peptide)
# chain: CADVSRNARHAGNASASA
# B6: FS-965 (peptide)
# chain: CAVGQRQARHAGNASASA
# B7: HC2035 (peptide)
# chain: CAVVHCSMSYAGNASASA
# B8: FS-107 (peptide)
# chain: CAVVHRFARHAGNASASA
# B9: HC992 (peptide)
# chain: CAVGGVLAALAGNASASA
# B10: HC304 (peptide)
# chain: CAVGQLFTFSAGNASASA
# B11: FS-1431 (peptide)
# chain: CAVMHRVARHAGNASASA
# B12: HC988 (peptide)
# chain: CAVVTSTWVLAGNASASA
# B13: HC653 (peptide)
# chain: CATWGADTAAAGNASASA
# B14: HC471 (peptide)
# chain: CATINYTIFKAGNASASA
# B15: HC1094 (peptide)
# chain: CAKIMSGEVPAGNASASA
# B16: HC275 (peptide)
# chain: CACVREGNASAGNASASA
# B17: FS-1379 (peptide)
# chain: CAPCERKGRSAGNASASA
# B18: HC906 (peptide)
# chain: CATGRGKPGIAGNASASA
# B19: FS-1290 (peptide)
# chain: CATGRRKGRSAGNASASA
# B20: HC414 (peptide)
# chain: CAYCFTPSPVAGNASASA
# B21: HC2469 (peptide)
# chain: CAYTPCSAHLAGNASASA
# B22: HC1583 (peptide)
# chain: CALMTHFFSVAGNASASA
# B23: FS-1727 (peptide)
# chain: CARKKRAAGQAGNASASA
# B24: HC1797 (peptide)
# chain: CASEMEECSQAGNASASA
# B25: HC1791 (peptide)
# chain: CADEMEECSQAGNASASA
# B26: HC1785 (peptide)
# chain: CALEMEECSQAGNASASA
# B27: FS-1904 (peptide)
# chain: CARKMRDDERAGNASASA
# B28: FS-3257 (peptide)
# chain: CARKKRWAERAGNASASA
# B29: FS-2692 (peptide)
# chain: CARKKRFAKQAGNASASA
# B30: HC1639 (peptide)
# chain: CATPIAAAGQAGNASASA
# B31: FS-1857 (peptide)
# chain: CARKKRLEEQAGNASASA
# Biological target: furin, P09958
# Test: furin cleavage Z-score vs untreated control; higher = more cleavage, active = 3.5 or more, inactive = 1 or less, 8 variable residues between constant flanks
# In short: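 Cleavage by purified furin was measured on 8-mer peptides fused to a cDNA oligonucleotide and held on magnetic beads by their N-terminus. Reactions (0.01 ml, 1:10 enzyme:substrate) ran 7.5, 15 or 30 min in 50 mM HEPES pH 7.5 with CaCl2 and NaCl. Released DNA was adapter-tagged by PCR and sequenced, with read counts giving abundance. Log counts versus furin-free reactions were lowess-adjusted and scaled by median absolute deviation to give the cleavage Z-score.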
# Chain of furin, P09958 (P09958 whole entry): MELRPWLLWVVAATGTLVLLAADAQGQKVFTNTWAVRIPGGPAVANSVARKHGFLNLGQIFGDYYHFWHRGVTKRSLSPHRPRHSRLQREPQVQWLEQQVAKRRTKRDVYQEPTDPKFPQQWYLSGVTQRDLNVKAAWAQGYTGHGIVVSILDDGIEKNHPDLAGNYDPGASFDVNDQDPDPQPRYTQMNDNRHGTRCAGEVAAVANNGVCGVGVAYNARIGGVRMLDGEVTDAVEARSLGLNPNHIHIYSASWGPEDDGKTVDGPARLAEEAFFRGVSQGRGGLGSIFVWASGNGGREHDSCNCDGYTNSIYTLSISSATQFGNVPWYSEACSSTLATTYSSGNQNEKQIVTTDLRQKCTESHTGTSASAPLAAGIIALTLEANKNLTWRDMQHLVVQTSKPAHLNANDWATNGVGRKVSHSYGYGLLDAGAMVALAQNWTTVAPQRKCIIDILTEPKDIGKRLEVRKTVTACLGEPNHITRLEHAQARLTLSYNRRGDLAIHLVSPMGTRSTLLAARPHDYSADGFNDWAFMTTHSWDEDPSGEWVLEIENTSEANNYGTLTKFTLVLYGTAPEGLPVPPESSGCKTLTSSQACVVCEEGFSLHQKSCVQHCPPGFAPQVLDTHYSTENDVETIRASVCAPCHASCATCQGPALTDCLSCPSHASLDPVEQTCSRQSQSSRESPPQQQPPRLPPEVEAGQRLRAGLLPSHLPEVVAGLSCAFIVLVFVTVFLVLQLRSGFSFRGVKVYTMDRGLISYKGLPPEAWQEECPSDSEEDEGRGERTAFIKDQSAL
Sequence,furin cleavage Z-score (7.5 min),furin cleavage Z-score (15 min),furin cleavage Z-score (30 min)
B1,-0.197 (inactive),-3.37 (inactive),-0.457 (inactive)
B2,1.36,-3.35 (inactive),0.0251 (inactive)
B3,0.0621 (inactive),-1.5 (inactive),-0.849 (inactive)
B4,-0.575 (inactive),0.122 (inactive),1
B5,3.37,3.82 (active),3.7 (active)
B6,4.69 (active),5.78 (active),5.69 (active)
B7,-0.95 (inactive),-0.538 (inactive),-0.331 (inactive)
B8,10.1 (active),9.64 (active),8.96 (active)
B9,-0.486 (inactive),-0.617 (inactive),-1.61 (inactive)
B10,0.324 (inactive),-1.01 (inactive),-1.31 (inactive)
B11,10.4 (active),9.27 (active),9.21 (active)
B12,-0.433 (inactive),-1.05 (inactive),-0.901 (inactive)
B13,-1.68 (inactive),-0.657 (inactive),0.025 (inactive)
B14,-0.464 (inactive),-1.13 (inactive),-1.75 (inactive)
B15,0.645 (inactive),-1.21 (inactive),-1.34 (inactive)
B16,-1.21 (inactive),-1.14 (inactive),-0.496 (inactive)

Sequence,furin cleavage Z-score (7.5 min),furin cleavage Z-score (15 min),furin cleavage Z-score (30 min)
B17,5.38 (active),8.32 (active),6.45 (active)
B18,-0.769 (inactive),0.329 (inactive),1.63
B19,10.3 (active),12.1 (active),8.69 (active)
B20,-0.826 (inactive),-2.21 (inactive),-2.26 (inactive)
B21,-1.25 (inactive),-1.32 (inactive),-1.27 (inactive)
B22,-2.19 (inactive),-1.38 (inactive),-1.85 (inactive)
B23,10.8 (active),11.8 (active),8.92 (active)
B24,1.23,-0.566 (inactive),0.242 (inactive)
B25,6.21 (active),-2.13 (inactive),-5.81 (inactive)
B26,0.133 (inactive),0.777 (inactive),-0.27 (inactive)
B27,0.00727 (inactive),-0.39 (inactive),-1.4 (inactive)
B28,8.39 (active),10.8 (active),10.8 (active)
B29,5.98 (active),8.51 (active),8.88 (active)
B30,-1.29 (inactive),-1.26 (inactive),-1.59 (inactive)
B31,-0.193 (inactive),1.1,0.0714 (inactive)
